“And” between values parts separate entries of the source, which are not always exact repeats. Identical values can stand only once. The source made the active and inactive calls. The calls were made as follows: active = hit-call score of the fitted dose curve at least 0.9, where 1 is the maximum; inactive = score below 0.9.

This experiment is described as follows: IUF_NPC2a_radial_glia_migration_72hr: Leibniz Research Institute for Environmental Medicine (IUF) 72-hour Neural Progenitor Cell Migration Assay for Radial Glia Migration (NPC2a) (AID 2284299). As for the experimental part:
IUF_NPC2-5 is a cell-based, multiplexed assay that uses hNPC, a human primary neural progenitor cells, with measurements taken at 72 or 120 hours after chemical dosing in a 96-well plate. Human neural progenitor cells (hNPC) are generated from human fetal brain cortex at gestational week (GW) 16-19. In the neural progenitor cell migration and differentiation assay (NPC2-5), hNPCs grown as spheres are plated on an extracellular matrix and migrate and differentiate out of the sphere core. The processes radial glia migration, neuronal and oligodendrocyte migration as well as neuronal differentiation, neuronal morphology and oligodendrocyte differentiation are studied using automated phase contrast imaging and automated fluorescence imaging in combination with high content image analysis. In parallel, the cell viability is assessed using an alamar blue viability assay and the cytotoxicity using a lactate dehydrogenase dependent membrane integrity assay.IUF_NPC2a_radial glia_migration_72hr is one of 12 assay components measured from the IUF_NPC2-5 assay. The migration distance of radial glia at 72 hr is assessed in um from the edge of the sphere core to the edge of the migration area based on brightfield images of each well. Therefore, each plate is scanned using a high content imaging device. Images are exported and the migration distance is measured manually in four directions using ImageJ. The mean of four measures per well is used as raw data input.Data from the IUF_NPC2a_radial_glia_migration_72hr component was analyzed at the endpoint IUF_NPC2a_radial_glia_migration_72hr in the positive analysis fitting direction relative to DMSO as the negative control and baseline of activity. Using a type of migration reporter, gain or loss-of-signal activity can be used to understand developmental effects.
Culture protocol: After the cell expansion period the cells are cultured for up to four weeks in which they are passaged every week as described in 3.6. Between one to three days after passaging spheres at a size of 0.3 mm are picked for the test method. For the assessment of neural progenitor cell migration and differentiation, the spheres are plated on poly-D-lysine/laminin coated 96-well flat bottom plates in differentiation medium (N2) to initiate migration and differentiation. Thereby one 0.3 mm big sphere is plated in the middle of a well. The differentiation medium consists of DMEM and Ham's F12 at a ratio of 3 to 1 supplemented with 1% N2 and 1% penicillin and streptomycin. Within 5 days NPCs radially migrate out of the sphere core and differentiate into radial glia cells (nestin positive), neurons (TUBB3 positive), oligodendrocytes (O4 positive) and astrocytes (GFAP positive). Cultivation during the test method is performed at 37C and 5% CO2 at a ph of 7.2-7.6.Exposure: 0.3 mm big hNPC are plated in the already prepared test conditions. Exposure starts at day 0 of differentiation and is continued over five days of differentiation until the experiment is terminated. Cells are fed with fresh medium at day 3 of differentiation. Therefore, half of the test condition solution (e.g. solvent control or compound dilution) is replaced by freshly prepared test condition solution.Test Method: Migration distance and cytotoxicity is determined after 72 hours based on brightfield images of each well. The assay is terminated by the assessment of cell viability and cytotoxicity as well as cell fixation after 120 h. Immunocytochemistry is performed for Hoechst positive nuclei, TUBB3 positive neurons and O4 positive oligodendrocytes. On the ICC images, migration after 120 hours, neuronal and oligodendrocyte number, neuronal morphology and neuron/oligodendrocyte specific migration is assessed. immunocytochemical staining (ICC) generates an image for each sphere. The plates are scanned using an automated high content imaging device and all nuclei and their positions are determined automatically based on their intensity and size. […]
For `CP(=O)(O)CCC(N)C(=O)O` (stereo unspecified), the compound was classed as inactive.
For `O=C1N[C@@H]2C(=C[C@H](O)[C@@H](O)[C@H]2O)c2cc3c(c(O)c21)OCO3`, the AC50 was 45 nM (active).
On the same count and under the same terms, the result for `[Cd+2].[Cl-].[Cl-]` reads 8950 nM (active).
Turning to `CNC(=N[N+](=O)[O-])NCC1CCOC1` (stereo unspecified), the outcome was inactive.
Regarding `[CH3][Hg][Cl]`, the AC50 is 1.11 µM (active) and 255 nM (active).
For `CC1(C)[C@H](C=C(Cl)Cl)[C@H]1C(=O)OCc1c(F)c(F)cc(F)c1F`, the result was inactive.
Take `CC1(C)[C@H](C(=O)O[C@H](C#N)c2cccc(Oc3ccccc3)c2)[C@@H]1C=C(Br)Br`: the AC50 is 670 nM (active).
`CC1(C)C(C=C(Cl)c2ccc(Cl)cc2)C1C(=O)OC(C#N)c1ccc(F)c(Oc2ccccc2)c1` (stereo unspecified): the call was inactive.
Still for that read-out and setting: the result for `C/C(=C/C=C/[C@@H](C)C(=O)O)[C@H]1CN[C@H](C(=O)O)[C@H]1CC(=O)O` reads “inactive”; that for `O=[As]O`, “inactive”; that for `Brc1ccc(Oc2cc(Br)c(Br)cc2Br)c(Br)c1`, “inactive”.
On the same count and under the same terms, as for `CC(C)CC(C)c1sccc1NC(=O)c1cn(C)nc1C(F)(F)F` (stereo unspecified), the entry is “inactive”; as for `CCOP(=O)(OCC)SCSC(C)(C)C`, “inactive”; as for `C[n+]1ccc(-c2ccccc2)cc1`, “inactive”.
As for `CCOP(=O)(OCC)OC(Cl)C(Cl)(Cl)Cl` (stereo unspecified), the result was inactive.
The same measure, in the same setting: the result for `COP(=O)(OC)SCN1C(=O)c2ccccc2C1=O` reads “inactive”; that for `CC(=O)[O-].CC(=O)[O-].O.O.O.[Pb+2]`, “inactive”; that for `Cn1nc(C(F)(F)F)c(CS(=O)(=O)C2=NOC(C)(C)C2)c1OC(F)F`, “inactive”.
The same measure, in the same setting: as for `[O-][Cl+3]([O-])([O-])O`, the entry is “inactive”; as for `CCOP(=S)(OCC)SCS(=O)C(C)(C)C` (stereo unspecified), “inactive”; as for `CCOP(=O)(OCC)SCSCC`, “inactive”.
With `CC(=O)[O-].[Tl+]`, the AC50 was 62700 nM (active).
For the compound `CC(C)CCCCCCCOP(=O)(Oc1ccccc1)Oc1ccccc1`, the call was inactive.
The same measure, in the same setting: the result for `CC1(C)C(C=C(Cl)Cl)C1C(=O)O[C@H](C#N)c1cccc(Oc2ccccc2)c1` (stereo partly specified) reads “inactive”.
The same measure, in the same setting: the result for `Cc1ccc(OP(=O)(Oc2ccc(C)cc2)Oc2ccc(C)cc2)cc1` (tested in a mixture with another compound) reads “inactive”; that for `CC1(C)[C@@H](C=C(Cl)Cl)[C@@H]1C(=O)O[C@@H](C#N)c1ccc(F)c(Oc2ccccc2)c1`, “inactive”; that for `Brc1ccc(Oc2ccc(Br)cc2Br)c(Br)c1`, “inactive”.
Same read-out and setting: the result for `C[n+]1ccc(-c2cc[n+](C)cc2)cc1` reads “inactive”; that for `CC1(C)C(C=C(Cl)Cl)[C@H]1C(=O)O[C@H](C#N)c1cccc(Oc2ccccc2)c1` (stereo partly specified), “inactive”; that for `CCOP(=O)(Oc1cnc(C(C)(C)C)nc1)OC(C)C` (stereo unspecified), “inactive”.
As for `CNC1(c2ccccc2Cl)CCCCC1=O` (stereo unspecified), the compound was called inactive.

In general, AC50 refers to the midpoint of the concentration-response curve, whichever way the signal moves.

For the origin of these results see PubChem BioAssay (EPA / NIEHS).
